For four compounds, outcome and AC50 results are on record in PubChem BioAssay (EPA / NIEHS).

The structures appear in SMILES notation. Activity calls are given as the source filed them. The calls were made as follows: active = hit-call score of the fitted dose curve at least 0.9, where 1 is the maximum; inactive = score below 0.9.

Common to all, as to conditions: mRNA level, 48 h; actives raise or lower the signal
Read-out in assay [1]: Cytochrome P450 (CYP24A1), CYP24A1 (gene 1591)
In words: LTEA_HepaRG_CYP24A1: Life Technologies and Expression Analysis (LTEA) Assay for Cytochrome P450 (CYP24A1) using HepaRG (AID 2283478). In a few lines:
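qRT-PCR read-out: CYP24A1 transcript levels normalized to three housekeeping genes, bidirectional curve fits against 0.5% DMSO baseline. Human HepaRG cells treated 48 h with chemicals at eight concentrations from 100 uM in half-log steps.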

Read-out in assay [2]: Cytochrome P450 (CYP1A2), CYP1A2 (gene 1544)
The experiment in a line: LTEA_HepaRG_CYP1A2: Life Technologies and Expression Analysis (LTEA) Assay for Cytochrome P450 (CYP1A2) using HepaRG (AID 2283479). The essentials:
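HepaRG, 48 h exposure, top 100 uM, half-log 8-pt, 0.5% DMSO vehicle, duplicates. Readout: TaqMan qRT-PCR of CYP1A2 mRNA, housekeeping-normalized (ACTB/GAPDH/POLR2A). Gain/loss fit relative to DMSO baseline.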

Read-out in assay [3]: cysteine-aspartic acid protease (CASP8), CASP8 (gene 841)
In words: LTEA_HepaRG_CASP8: Life Technologies and Expression Analysis (LTEA) Assay for cysteine-aspartic acid protease (CASP8) using HepaRG (AID 2283480). In a few lines:
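HepaRG, 48 h exposure, duplicate wells; 8 conc, half-log from 100 uM, 0.5% DMSO. Serum-free induction medium. CASP8 mRNA by TaqMan qRT-PCR, norm. ACTB/GAPDH/POLR2A; gain/loss fitted vs DMSO.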

Read-out in assay [4]: Cytochrome P450 (CYP2B6), CYP2B6 (gene 1555)
The experiment in a line: LTEA_HepaRG_CYP2B6: Life Technologies and Expression Analysis (LTEA) Assay for Cytochrome P450 (CYP2B6) using HepaRG (AID 2283481). The essentials:
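Read-out is CYP2B6 mRNA by TaqMan qRT-PCR, normalized to three housekeeping genes and fitted bidirectionally against 0.5% DMSO baseline. Human HepaRG cells received test chemicals for 48 h, top concentration 100 uM, half-log dilutions.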

Read-out in assay [5]: Cytochrome P450 2C19 (Homo sapiens) (UniProt P33261)
In words: LTEA_HepaRG_CYP2C19: Life Technologies and Expression Analysis (LTEA) Assay for CYP2C19 using HepaRG (AID 2283482). In a few lines: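 HepaRG, 48 h chemical exposure, 8-pt half-log series from 100 uM in 0.5% DMSO, duplicates. Readout: CYP2C19 mRNA by TaqMan qRT-PCR, housekeeping-normalized. Bidirectional fit vs DMSO baseline; phenobarbital 1mM as induction control.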

Read-out in a further assay: CYP2C8 (gene 1558)
The experiment in a line: LTEA_HepaRG_CYP2C8: Life Technologies and Expression Analysis (LTEA) Assay for CYP2C8 using HepaRG (AID 2283483). The essentials: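 CYP2C8 mRNA induction or loss, by qRT-PCR normalized to ACTB/GAPDH/POLR2A, is read in HepaRG cells after 48 h treatment. Concentrations run from 100 uM down in half-log dilutions, with 0.5% DMSO as vehicle and baseline.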

Read-out in the next assay: CYP2C9 (gene 1559)
In words: LTEA_HepaRG_CYP2C9: Life Technologies and Expression Analysis (LTEA) Assay for CYP2C9 using HepaRG (AID 2283484). The essentials:
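Cells plated 48 h, switched to serum-free induction medium, then treated in duplicate for 48 h at eight concentrations (max 100 uM, 0.5% DMSO). RNA then analysed by qRT-PCR for CYP2C9; curves fitted in both directions relative to DMSO.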

Read-out in another assay: CYP2E1 (gene 1571)
The experiment in a line: LTEA_HepaRG_CYP2E1: Life Technologies and Expression Analysis (LTEA) Assay for CYP2E1 using HepaRG (AID 2283485). In a few lines: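 Human liver line HepaRG, plated 48 h, then serum-free induction medium + chemical x 48 h; 8-pt CRC from 100 uM, half-log, 0.5% DMSO, n=2. Readout: CYP2E1 mRNA qRT-PCR vs ACTB/GAPDH/POLR2A; bidirectional fit vs DMSO.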

Read-out in assay [6]: Cytochrome P450 3A4 (Homo sapiens) (UniProt P08684)
The experiment in a line: LTEA_HepaRG_CYP3A4: Life Technologies and Expression Analysis (LTEA) Assay for CYP3A4 using HepaRG (AID 2283487). In a few lines:
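HepaRG, 48 h exposure, 8-pt CRC from 100 uM (half-log), 0.5% DMSO, duplicates; serum-free induction medium. Readout: CYP3A4 mRNA, qRT-PCR, ACTB/GAPDH/POLR2A normalization. Bidirectional fit vs DMSO.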

Read-out in assay [7]: DNA damage-inducible transcript 3 (DDIT3), DDIT3 (gene 1649)
The experiment in a line: LTEA_HepaRG_DDIT3: Life Technologies and Expression Analysis (LTEA) Assay for DNA damage-inducible transcript 3 (DDIT3) using HepaRG (AID 2283488). In a few lines: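 HepaRG plated 48 h, switched to serum-free induction medium, dosed 48 h (100 uM top, half-log, 8 pts, 0.5% DMSO, n=2); RNA isolated; DDIT3 by qRT-PCR; bidirectional curve fit vs DMSO.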

Read-out in assay [8]: Pro-epidermal growth factor (Homo sapiens) (UniProt P01133)
The experiment in a line: LTEA_HepaRG_EGF: Life Technologies and Expression Analysis (LTEA) Assay for Epidermal growth factor (EGF) using HepaRG (AID 2283489). In a few lines: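 qRT-PCR readout of EGF transcript after 48 h chemical exposure of HepaRG cells; eight concentrations from 100 uM down in half-log steps, duplicate wells, 0.5% DMSO vehicle. Bidirectional curve fitting against DMSO baseline.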

Read-out in assay [9]: Early growth response protein 1 (EGR1) transcription factor, EGR1 (gene 1958)
The experiment in a line: LTEA_HepaRG_EGR1: Life Technologies and Expression Analysis (LTEA) Assay for Early growth response protein 1 (EGR1) transcription factor using HepaRG (AID 2283490). The essentials:
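Read-out is EGR1 mRNA level by qRT-PCR, normalized to three housekeeping genes and analysed for gain or loss of signal against 0.5% DMSO. Source cells: human HepaRG, treated 48 h at up to 100 uM in half-log dilutions.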

Read-out in assay [10]: Ezrin (EZR), EZR (gene 7430)
The experiment in a line: LTEA_HepaRG_EZR: Life Technologies and Expression Analysis (LTEA) Assay for Ezrin (EZR) using HepaRG (AID 2283491). In a few lines:
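Read-out is EZR transcript level by qRT-PCR, normalized to three housekeeping genes and fitted bidirectionally against the DMSO control. Human HepaRG cells received test chemicals for 48 h at eight half-log concentrations up to 100 uM in 0.5% DMSO.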

Read-out in assay [11]: Cytochrome P450 3A7 (Homo sapiens) (UniProt P24462)
In words: LTEA_HepaRG_CYP3A7: Life Technologies and Expression Analysis (LTEA) Assay for CYP3A7 using HepaRG (AID 2283492). The essentials:
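CYP3A7 transcript levels were read by TaqMan qRT-PCR on Fluidigm arrays after 48 h chemical exposure of human HepaRG cells, with housekeeping-gene normalisation. Eight half-log concentrations up to 100 uM in 0.5% DMSO were tested in duplicate.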

Read-out in a further assay: CYP3A5 (gene 1577)
The experiment in a line: LTEA_HepaRG_CYP3A5: Life Technologies and Expression Analysis (LTEA) Assay for CYP3A5 using HepaRG (AID 2283493). In a few lines:
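HepaRG plated 48 h, switched to serum-free induction medium, chemicals added 48 h (max 100 uM, half-log, 0.5% DMSO). RNA isolated; CYP3A5 by TaqMan qRT-PCR. Gain/loss vs DMSO.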

Read-out in assay [12]: Fatty Acid-Binding Protein 1 (FABP1), FABP1 (gene 2168)
In words: LTEA_HepaRG_FABP1: Life Technologies and Expression Analysis (LTEA) Assay for Fatty Acid-Binding Protein 1 (FABP1) using HepaRG (AID 2283494). In a few lines: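 HepaRG, 48 h post-plating switched to serum-free induction medium, then dosed 48 h (duplicate, 8 pts, ≤100 uM, 0.5% DMSO). RNA → Fluidigm TaqMan qRT-PCR, FABP1 normed to ACTB/GAPDH/POLR2A. Bidirectional curve fit vs DMSO.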

Read-out in assay [13]: Cytochrome P450 7A1 (Homo sapiens) (UniProt P22680)
In words: LTEA_HepaRG_CYP7A1: Life Technologies and Expression Analysis (LTEA) Assay for Cytochrome P450 7A1 (CYP7A1) using HepaRG (AID 2283496). In a few lines: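 HepaRG cells plated 48 h, then switched to serum-free induction medium and exposed in duplicate for 48 h to 8-point half-log series from 100 uM in 0.5% DMSO. CYP7A1 mRNA by qRT-PCR (TaqMan), normalized to ACTB/GAPDH/POLR2A; bidirectional fit versus DMSO.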

Read-out in assay [14]: Glutathione S-Transferase (GSTA2), GSTA2 (gene 2939)
In words: LTEA_HepaRG_GSTA2: Life Technologies and Expression Analysis (LTEA) Assay for Glutathione S-Transferase (GSTA2) using HepaRG (AID 2283497). The essentials: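 HepaRG, 48 h dosing, 8-pt half-log CRC from 100 uM, 0.5% DMSO vehicle, n=2; RNA → Fluidigm TaqMan qRT-PCR; GSTA2 vs ACTB/GAPDH/POLR2A; gain/loss fit vs DMSO.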

Read-out in assay [15]: Cytochrome P450 4A22 (Homo sapiens) (UniProt Q5TCH4)
The experiment in a line: LTEA_HepaRG_CYP4A22: Life Technologies and Expression Analysis (LTEA) Assay for Cytochrome P450 4A22 (CYP4A22) using HepaRG (AID 2283495). The essentials: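 HepaRG, 48 h post-plating -> serum-free induction medium; dosed 48 h, duplicate, 8 conc. (100 uM top, half-log), 0.5% DMSO. Readout: CYP4A22 mRNA by qRT-PCR, ACTB/GAPDH/POLR2A normalization; gain/loss fit relative to DMSO.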

Read-out in the next assay: CYP4A11 (gene 1579)
The experiment in a line: LTEA_HepaRG_CYP4A11: Life Technologies and Expression Analysis (LTEA) Assay for CYP4A11 using HepaRG (AID 2283486). The essentials: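 CYP4A11 transcript levels were quantified by TaqMan qRT-PCR after HepaRG human liver cells were treated for 48 hours with test chemicals (top 100 uM, half-log dilutions, 0.5% DMSO). Gain or loss of signal was fitted relative to DMSO.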

Cytochrome P450 3A7 (Homo sapiens), sequence (P24462 whole entry, looked up): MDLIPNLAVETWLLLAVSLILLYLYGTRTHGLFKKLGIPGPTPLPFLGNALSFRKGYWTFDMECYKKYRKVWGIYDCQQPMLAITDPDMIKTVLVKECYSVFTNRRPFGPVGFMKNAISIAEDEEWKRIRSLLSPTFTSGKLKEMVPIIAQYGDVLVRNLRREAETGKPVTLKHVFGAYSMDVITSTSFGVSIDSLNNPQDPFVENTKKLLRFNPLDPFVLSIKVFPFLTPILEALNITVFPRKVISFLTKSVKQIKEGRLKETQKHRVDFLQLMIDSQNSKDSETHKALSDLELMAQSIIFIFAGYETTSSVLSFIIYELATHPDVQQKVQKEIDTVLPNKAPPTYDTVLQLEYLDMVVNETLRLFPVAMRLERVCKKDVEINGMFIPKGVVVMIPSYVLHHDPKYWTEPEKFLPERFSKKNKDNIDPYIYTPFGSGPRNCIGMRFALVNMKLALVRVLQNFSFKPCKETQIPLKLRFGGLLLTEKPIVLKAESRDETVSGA
Cytochrome P450 2C19 (Homo sapiens), sequence (P33261 whole entry, looked up): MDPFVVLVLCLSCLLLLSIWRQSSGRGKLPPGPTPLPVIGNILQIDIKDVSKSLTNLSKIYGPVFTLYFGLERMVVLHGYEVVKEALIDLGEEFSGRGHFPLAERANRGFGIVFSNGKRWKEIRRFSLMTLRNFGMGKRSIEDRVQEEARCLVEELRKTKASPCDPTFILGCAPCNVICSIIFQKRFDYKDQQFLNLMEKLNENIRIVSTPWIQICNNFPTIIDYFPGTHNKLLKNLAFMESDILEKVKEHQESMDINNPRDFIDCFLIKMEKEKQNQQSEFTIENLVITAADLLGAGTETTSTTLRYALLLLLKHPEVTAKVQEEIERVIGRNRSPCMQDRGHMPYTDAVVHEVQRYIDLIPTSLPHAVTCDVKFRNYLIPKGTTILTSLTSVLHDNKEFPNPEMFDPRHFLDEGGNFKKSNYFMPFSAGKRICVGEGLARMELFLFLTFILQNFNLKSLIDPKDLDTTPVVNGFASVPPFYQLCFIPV
Cytochrome P450 3A4 (Homo sapiens), sequence (P08684 whole entry, looked up): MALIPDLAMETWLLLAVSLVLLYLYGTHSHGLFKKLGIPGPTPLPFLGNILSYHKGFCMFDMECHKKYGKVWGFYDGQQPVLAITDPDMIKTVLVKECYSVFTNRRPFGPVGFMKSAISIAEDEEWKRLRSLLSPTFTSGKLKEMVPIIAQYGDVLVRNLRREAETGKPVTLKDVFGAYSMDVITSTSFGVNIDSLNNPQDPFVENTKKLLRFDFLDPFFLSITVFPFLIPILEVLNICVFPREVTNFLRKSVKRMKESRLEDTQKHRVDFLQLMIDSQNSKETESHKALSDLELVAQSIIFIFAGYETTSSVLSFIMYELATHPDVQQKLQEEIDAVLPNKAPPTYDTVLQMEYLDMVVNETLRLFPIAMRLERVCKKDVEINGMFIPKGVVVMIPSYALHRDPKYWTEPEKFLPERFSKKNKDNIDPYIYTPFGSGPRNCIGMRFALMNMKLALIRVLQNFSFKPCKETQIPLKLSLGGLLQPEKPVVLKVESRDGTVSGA

For the compound `Cc1cn([C@H]2C=C[C@@H](CO)O2)c(=O)[nH]c1=O`, the result (in [1]; in assay [2]; in [3]; in [5]; in the assay with CYP2C8 (gene 1558); with CYP2C9 (gene 1559)) was inactive. For the same compound, the result (in the assay with CYP2E1 (gene 1571); in assay [6]; in assay [7]; in assay [8]; in [9]; in [10]) was inactive. For the same compound, the call (in assay [11]; with CYP3A5 (gene 1577); in assay [12]; in [13]; in [14]) was inactive. Moreover, the concentration at half-maximal activity (AC50) in assay [4] is 10.3 µM (active).

For `CCCCC(CC)COC(=O)CCCCCCCC(=O)OCC(CC)CCCC` (stereo not drawn), the compound was classed as inactive (in [1]; in assay [2]; in assay [3]; in assay [5]; in the assay with CYP2C8 (gene 1558); with CYP2C9 (gene 1559)). For the same compound, the call (with CYP2E1 (gene 1571); in assay [6]; in assay [7]; in assay [8]; in assay [9]; in [10]) was inactive. Moreover, the compound was classed as inactive (in [11]; with CYP3A5 (gene 1577); in [12]; in [13]; in [14]). Besides, in assay [4], the AC50 was 30.9 µM (active).

With `CSc1ccc(Oc2ccc(S(N)(=O)=O)cc2CN(C)C)cc1C`, the compound was called inactive (in assay [1]; in [3]; in assay [5]; with CYP2C8 (gene 1558); with CYP2C9 (gene 1559); in assay [8]). Also, the compound was called inactive (in assay [9]; in [10]; in [11]; with CYP3A5 (gene 1577); in assay [12]; in assay [13]). Further, the result in assay [14] was inactive. Besides, the AC50 in assay [2] was 50 µM (active); in [4] it was 12.1 µM (active); with CYP2E1 (gene 1571), 47.6 µM (active); in [6], 14 µM (active); in [7] it was 75.2 µM (active); in assay [15] it was 85.1 µM (active).

`O=C1OC(c2ccc(O)cc2)(c2ccc(O)cc2)c2ccccc21`: the result (in assay [1]; in assay [3]; in the assay with CYP2E1 (gene 1571); in [7]; in [8]; in assay [9]) was inactive. Also, the compound was called inactive in [10], in assay [12] and in [15]. Further, the concentration at half-maximal activity (AC50) in assay [2] was 72.4 µM (active); in assay [4], 84.7 µM (active); in [5], 76.9 µM (active); in the assay with CYP2C8 (gene 1558), 78.7 µM (active); with CYP2C9 (gene 1559) it was 82 µM (active); with CYP4A11 (gene 1579) it was 80.1 µM (active). For the same compound, the half-maximal activity concentration (AC50) in the assay with CYP3A5 (gene 1577) is 62.1 µM (active); in assay [13], 50 µM (active); in assay [14] it was 78.5 µM (active).

As a reminder, the AC50 is the concentration giving half of the maximal activity seen.
